Screening data from PubChem BioAssay.
Compounds with a hit are over-represented: about 4.1% of the library has one in this group of screens.
Mdm2 MdmX PPI = inhibitors of human Mdm2/MdmX interaction | O15151+Q00987 | SaOS-2 split-luciferase Mdm2/MdmX complementation, luminescence | inhibition, % at 8 µM | hit rate 3% among 330,000 | AID 485346;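 active means inhibition of at least 50% at 8 µM in the primary screen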
aSyn UTR inh = MLPCN primary screen, SNCA 5' untranslated region; inhibition, % (tested at 7.5 µM); alpha-synuclein 5'UTR reporter, inhibitor activity; hit rate 0.82% among 300,000; in the data active means inhibition above about 60%;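 further: H4 neuroglioblastoma cells stably carrying SNCA 5'UTR luciferase fusion; 0% = DMSO wells and 100% = positive control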
CSC inhib = cancer stem cell inhibition; cancer stem cell-like cells viability, luminescence; inhibition, % at 7.5 µM; hit rate 1.1% among 300,000; in the data active means inhibition above about 75%; tested in HMLE shEcad cells
Beta cell apopt = beta cell apoptosis inhibition | INS-1E cytokine-induced death, ATP luminescence, 48 h; percent of positive-control rescue, neutral wells zero | protection from apoptosis, % (no concentration beside the values) | hit rate 0.8% among 300,000;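 active means Every replicate reaches about 75%, or at least half do and their mean reaches it too, limit read from the data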;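 further: 0% = cytokine-treated negative control wells and 100% = positive control rescue; higher means more ATP so stronger rescue from cytokine killing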
A1 inh = inhibitors of the anti-apoptotic protein A1, read as caspase activation; MEF A1-2A-BIM cells, Caspase-Glo 3/7 luminescence, 3 h; percent of clofoctol response, vehicle zero; caspase activation, % (test concentration not listed); hit rate 0.066% among 330,000; AID 2462;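 active means over half of replicate activation scores above 10%, or exactly half above 10 with the replicate mean above 10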
Mdm2 MdmX conf = confirmation of human Mdm2/MdmX interaction inhibitors; shares compounds with Mdm2 MdmX PPI; Mdm2-MdmX binding, luminescent assay; inhibition, % at 8 µM; hit rate 55% among 10,000; AID 489028; in the data active means inhibition above about 40%
Full FLuc ctr = full-length luciferase inhibition in Mdm2/MdmX counter-screen; shares compounds with Mdm2 MdmX PPI; SaOS-2 full-length luciferase counterscreen, luminescence; inhibition, % at 8 µM; hit rate 77% among 6,200; AID 504607;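 active means mean inhibition at 8 µM reaching about 37%, which flags the compound as non-specific, limit read from the data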;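 further: p53-null SaOS-2 cells with luciferase driven by a doxycycline-inducible promoter; compound on cells about two nights before reading with doxycycline added after day one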
An asterisk follows results filed as active; . = no result given.

SMILES	Mdm2 MdmX PPI	aSyn UTR inh	CSC inhib	Beta cell apopt	A1 inh	Mdm2 MdmX conf	Full FLuc ctr
Cc1nc(-c2cccnc2)sc1C(=O)N/N=C/c1ccccc1Cl	70*	3	4	10	0	18	.
c1cncc(-c2nc(NCc3ccco3)c3ccccc3n2)c1	3	-21	5	-7	-1	.	.
Cc1csc(NC(=O)Cc2c(F)cccc2Cl)n1	-42	-131	7	5	0	.	.
CCOc1ccc(NC(=O)c2cc(OC)nc3ccccc23)cc1	63*	83*	51	25	0	59*	71*
CC(=O)Nc1ccc(-c2cc(-c3ccccc3)nc(-c3ccccc3)n2)cc1	56*	7	-9	10	1	47*	92*
CC(=O)N1CCN(c2ccc(S(=O)(=O)N3CCOCC3)cc2[N+](=O)[O-])CC1	-13	.	8	-5	1	.	.
Cc1cc(-n2c(C)cc(C(=O)COc3ccc(Cl)cc3C(N)=O)c2C)no1	6	.	-16	-1	-1	.	.
Cc1ccc(NC(=O)c2nc[nH]c2C(=O)NCCCCNC(=O)c2[nH]cnc2C(=O)Nc2ccc(C)cc2)cc1	80*	.	.	15	1	21	.
CC(=O)Nc1ccc(NC(=O)c2ccc(NC(=O)c3ccccc3)cc2)cc1	62*	-10	-9	-1	0	17	.
O=C(/C=C/c1ccc(Cl)cc1)NCc1cccs1	-67	-2	-12	-13	0	.	.
COC(=O)CSC1=C(C#N)C(c2ccc(C)o2)CC(=O)N1 (stereo not given)	58*	-38	-18	-2	-1	47*	73*
COc1ccc(N(C)S(=O)(=O)c2cccc(C(=O)Nc3cccc(C(=O)NC4CC4)c3)c2)cc1	27	.	.	-6	0	.	.
O=C(Nc1ccccc1N1CCOCC1)C1CCCO1 (stereo not given)	-11	.	-14	-5	0	.	.
N=c1ccn(CC(=O)c2ccc(-c3ccccc3)cc2)cc1	66*	110*	19	134*	-1	69*	41*
OCCN1CCN(CC/C=C2/c3ccccc3Sc3ccc(Cl)cc32)CC1	61*	.	14	-6	1	24	.
Cc1cccc2sc(N(CCN3CCOCC3)C(=O)CCS(=O)(=O)c3ccccc3)nc12	69*	-7	2	.	0	46*	68*
CCOc1cc(/C=N/O)cc(Br)c1OCC	28	-3	-2	-8	1	.	.
CCc1ccc(S(=O)(=O)/N=C2\C=C(NS(=O)(=O)c3ccccc3)C(=O)c3ccccc32)cc1	7	-2	.	.	.	.	.
Cc1nc2ncccn2c1-c1csc(Nc2ccc(O)cc2)n1	72*	-67	.	.	.	68*	66*
N=c1c2c(-c3ccccc3)c(-c3ccccc3)n(Cc3ccco3)c2ncn1CCN1CCOCC1	55*	-14	-4	3	-1	33	.
COc1ccc(-n2nc3c(c2NC(=O)C(C)Oc2ccccc2)CS(=O)C3)cc1 (stereo not given)	16	0	1	-1	0	.	.
Cc1ccc(C(=O)NCCN2C3=NC[C@H](Cc4ccc(O)cc4)N3C[C@H]2Cc2ccc(O)cc2)cc1Br	3	21	-7	0	1	.	.
Cc1ccccc1NS(=O)(=O)c1c(C(=O)N2CCCCCC2)c(C)n(C)c1C	2	1	-12	0	0	.	.
COc1ccc(-c2nn(-c3ccccc3)cc2C(=O)NC2CCC(C)CC2)cc1 (stereo not given)	28	-28	-13	10	0	.	.
CSc1ccccc1OCc1cc(C(=O)N[C@H]2CCCCNC2=O)no1	-76	-83	-11	-3	-6	.	.
SMILES	Mdm2 MdmX PPI	aSyn UTR inh	CSC inhib	Beta cell apopt	A1 inh	Mdm2 MdmX conf	Full FLuc ctr
O=S(c1ccc2ccccc2c1)c1cnns1 (stereo not given)	57*	.	40	-24	0	28	.
CC(C)OC(=O)c1cccc(NC(=O)CSc2nnc(N)s2)c1	19	-21	-1	-2	1	.	.
CC(=O)Nc1ccc(NC(=O)c2cc(=O)c3cc(C)cc(C)c3o2)cc1	67*	-61	27	1	0	54*	90*
Cc1sc2nc(C3CC3)nc(SCC(=O)N3c4ccccc4CC3C)c2c1C (stereo not given)	85*	10	58	9	1	90*	53*
Cc1ccc(SCC(=O)OCc2csc(CC(=O)Nc3ccccc3C)n2)cc1C	12	.	.	-4	-1	.	.
Cc1ccc(N(CC(=O)NCc2ccc(F)cc2)S(=O)(=O)c2c(C)nn(C)c2C)cc1	64*	-8	-5	20	1	63*	63*
CCOC(=O)N1CCN(C(=O)c2ccc3c(c2)N=C(CC)c2cc(C)ccc2S3)CC1	12	5	3	5	0	.	.
Cc1ccc(Cn2c(SCC(C)C)nc3c2c(=O)[nH]c(=O)n3C)cc1	60*	28	-6	1	-1	29	.
O=C(NCCc1ccccc1)C1CCC(CNc2nc(=S)[nH]c3ccccc23)CC1 (stereo not given)	96*	34	45	6	0	6	.
O=C(N/N=C/c1cccc(Cl)c1)C(c1ccncc1)N1CCOCC1 (stereo not given)	16	11	-9	.	0	.	.
Cc1c(C=O)c2ccccn2c1C(=O)c1ccc(Cl)c([N+](=O)[O-])c1	66*	6	8	-1	0	-1	.
CN(CC(=O)Nc1ccc(Cl)c(C(F)(F)F)c1)C(=O)CCc1nc2ccccc2c(=O)[nH]1	54*	.	-5	-6	1	24	.
COc1ccc(NC(=O)c2cc3nc(-c4ccccc4)cc(-c4ccccc4)n3n2)c(OC)c1	64*	23	.	10	0	5	.
COc1ccc([N+](=O)[O-])cc1NC(=O)COC(=O)c1ccccc1O	23	-15	-9	3	0	.	.
CC(C)C(=O)NC(c1cccc([N+](=O)[O-])c1)c1ccc2cccnc2c1O (stereo not given)	81*	91*	100*	.	0	90*	52*
NC(=O)c1cc2ccncc2c2ccccc12	90*	-7	-4	-43	0	94*	51*
O=C(C(Sc1ccccc1)c1ccc(Br)cc1)N1CCOCC1 (stereo not given)	13	-3	-9	0	1	.	.
Cc1cnn(-c2cc(Oc3ccccc3)ncn2)c1	-45	-216	4	0	-1	.	.
COc1ccc(/C=C/C(=O)OCC(=O)c2ccc3c(c2)NC(=O)CO3)cc1	92*	-16	-1	1	0	13	.
CC(C)C[C@H](NC(=O)c1nc[nH]c1C(=O)NC(c1ccccc1)c1ccccc1)C(=O)OCc1ccccc1	51*	30	18	-9	2	11	.
